Bioassay records from PubChem BioAssay.
Tau fibril ThT = tau fibrillization inhibition (ThT binding); 270,000 compounds, 2.1% hits; AID 1460; recombinant tau K18 P301L, heparin-induced fibrillization, ThT fluorescence; Potency, µM (highest dose often 57.4 µM), for inactives: at the top dose activity, negative = inhibition, actives largely listed as inhibitors; P10636; further: nearly all actives have a fitted effect of over 55% in size
Target sequence (P10636 561-689 P618L limits assumed): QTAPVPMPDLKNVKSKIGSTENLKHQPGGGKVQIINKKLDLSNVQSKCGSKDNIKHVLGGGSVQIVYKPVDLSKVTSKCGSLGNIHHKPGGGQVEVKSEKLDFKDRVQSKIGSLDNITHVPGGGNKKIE
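In this qHTS, human K18 P301L tau is incubated with compound and heparin for 6 hr at 37 C, and Thioflavin T fluorescence then reports fibril load.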
Tau FP inhib = tau fibrillization inhibition (FP). 280,000 compounds, 0.39% hits. Potency, µM (series often up to 57.7 µM), for the others: top-dose activity, negative = inhibition, usual class: inhibitors. K18 P301L tau heparin fibrillization, Alexa594 FP, 6 h. P10636; further: nearly all actives have a fitted effect of over 55% in size
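Human tau K18 […] P301L fragment, 15 uM unlabeled plus 0.24 uM Alexa 594-labeled tau (final), with compound and 20 uM heparin in 100 mM sodium acetate pH 7; 6 hr at 37 C, then Alexa 594 FP read.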
Tau fluor cs = counter-screen for tau fibril formation inhibitors; tau K18 P301L (four-repeat tau fragment) Alexa594 fluorescence, heparin fibrillization; Potency, µM (titrated, usually from 57.7 µM), for inactives: at the highest dose activity change, negative = decrease; 280,000 compounds, 0.93% hits; further: nearly all actives have a fitted effect of over 55% in size
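Human K18 P301L tau (15 uM unlabeled plus 0.24 uM Alexa 594-labeled, final) in 100 mM sodium acetate pH 7 was mixed with compound and 20 uM heparin and incubated 6 hr at 37 C.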
HPGD block = blocks human HPGD enzyme activity | purified HPGD, NADH fluorescence kinetic, PGE2 substrate | P15428 | 150,000 compounds, 4.3% hits | Potency, µM, without a hit: top-dose activity change, negative = inhibition, actives largely listed as inhibitors; active means well fitted inhibition curve with a large enough effect, not every such curve was filed as active; inconclusive means small, poorly fitted or top-dose-only effect, or another doubt; inactive means no such curve, though single readings can be large or run the other way
Target sequence (P15428 whole entry, looked up): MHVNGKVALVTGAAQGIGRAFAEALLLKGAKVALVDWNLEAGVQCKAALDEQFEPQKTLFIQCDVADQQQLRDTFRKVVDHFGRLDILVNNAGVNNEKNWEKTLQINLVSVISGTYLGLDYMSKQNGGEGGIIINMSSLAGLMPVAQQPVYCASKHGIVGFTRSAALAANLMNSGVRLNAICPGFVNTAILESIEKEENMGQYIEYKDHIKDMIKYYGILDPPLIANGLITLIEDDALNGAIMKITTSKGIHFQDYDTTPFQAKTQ
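20 nM HPGD preincubated 15 min at room temperature with compound in 50 mM Tris-HCl pH 8, 0.01% Tween 20. Started with 1 mM NAD+ and 30 uM prostaglandin E2; NADH fluorescence (360/450 nm) read 5 times over 30-s intervals, last minus first.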
ALDH1A1 block = blocks purified human ALDH1A1 activity. P00352. Purified ALDH1A1, NADH fluorescence, propionaldehyde substrate. Potency, µM (top dose mostly 75.3 µM), for the others: at the top dose activity, negative = inhibition, usual class: inhibitors. 220,000 compounds, 7.3% hits; active means well fitted inhibition curve with a large enough effect, not every such curve was filed as active; inconclusive means small, poorly fitted or top-dose-only effect, or another doubt; inactive means no such curve, though single readings can be large or run the other way;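 further: plate controls were no enzyme wells and a reference inhibitor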
NPSR antagonist = antagonists of human neuropeptide S receptor cAMP signaling | 220,000 compounds, 1% hits | CHO-NPSR cells, cAMP TR-FRET, antagonist mode | Potency, µM (highest dose often 38.3 µM), inactives show top-dose activity change, negative = inhibition, actives largely listed as inhibitors | AID 1461; further: nearly all actives have a fitted effect of over 50% in size
The depositor's hits bear a star; ? = inconclusive; . = no result shown; [ ] = remark or other dose. A selection: hits, their analogues and other compounds. The true share with any hit is near 9.5%. Unless noted, the call rests on the fitted dose curve; in most records, active means well fitted curve in the direction sought with a large enough effect; inconclusive means small, poorly fitted or top-dose-only effect, or another doubt; inactive means no such curve, though single readings can be large; an effect the other way counts as inactive or inconclusive. Unless noted, on the % scale 0 is the no-effect control and ±100 the full control effect; potency means the concentration at half of the fitted maximal effect.

SMILES | Tau fibril ThT | Tau FP inhib | Tau fluor cs | HPGD block | ALDH1A1 block | NPSR antagonist
CCOC(=O)c1ccc(NC(=S)NN2CCN(C)CC2)cc1 | -4% | -1% | -1% | . | 2% | 5%
CCN1C(=O)CSc2ccc(C(=O)NCc3ccccc3OC)cc21 | 2% | 1% | -5% | -15% | 10µM* | -15%[46.1 µM]
CC(C)C[C@H](NC(=O)[C@H](Cc1ccccc1)NC(=O)CNC(=O)CNC(=O)[C@@H](N)Cc1ccc(O)cc1)C(=O)N[C@@H](CCCN=C(N)N)C(=O)N[C@@H](CCCN=C(N)N)C(=O)N[C@@H](CCC(N)=O)C(=O)N[C@@H](Cc1ccccc1)C(=O)N[C@@H](CCCCN)C(=O)N[C@H](C(=O)N[C@H](C(=O)N[C@H](C(=O)O)[C@@H](C)O)C(C)C)C(C)C | -10% | -2% | -9% | . | 7% | .
CCOC(=O)c1cccc(NC(=O)CSc2nnc(-c3ccoc3C)n2CCOC)c1 | -18% | -3% | -12% | -14% | 20µM* | 0%[46.1 µM]
CC(=O)OC[C@@H]1O[C@H](C/C=N\OC[C@@H](C)[C@H](OCc2ccccc2)C(C)C)C=C[C@@H]1OC(C)=O | -7%[11.5 µM] | 5%[11.6 µM] | -12%[11.6 µM] | . | 4%[13.5 µM] | .
CCC(=O)c1ccc(OCC(O)CN2CCN(C(c3ccccc3)c3ccccc3)CC2)cc1 (stereo unspecified) | -5% | 6% | -11% | -11% | 6% | ?
O=C(CSc1ccccc1C(=O)O)NC12CC3CC(CC(C3)C1)C2 | -4% | 1% | -6% | . | . | -2%
CCOc1ccc(-n2c(C)cc(C(=O)CCl)c2C)cc1 | ? | 8% | -5% | . | 0.11µM* | 35%
CCOc1ccc(N2C(=O)C3ON(c4ccccc4)C(c4cccs4)C3C2=O)cc1 (stereo unspecified) | -2% | -5% | 7%[2.34 µM] | . | ? | 5%
CCOc1ccc(-c2csc(/C(C#N)=C\c3ccc(O)c([N+](=O)[O-])c3)n2)cc1 | 1.3µM* | ? | 7.1µM*[quencher] | 3.2µM* | -16% | -34%
COc1ccc(N2C(=O)CC(N3CCN(S(=O)(=O)c4c(F)cccc4F)CC3)C2=O)cc1OC (stereo unspecified) | 10% | 8% | 8% | -17% | 14µM* | -8%[46.1 µM]
O=C(NC1CCN(Cc2ccccc2)CC1)c1ccc(N2CC3CC(C2)c2cccc(=O)n2C3)c([N+](=O)[O-])c1 (stereo unspecified) | -6% | 1% | -2% | . | 2% | -6%
COc1ccc(S(=O)(=O)Nc2cccc(-c3ccc(N4CCC(C)CC4)nn3)c2)cc1OC | 0% | -7% | ? | . | . | .
Cc1cc(NC(=O)c2ccc3c(c2)OCCO3)ccc1NC(=O)c1ccco1 | 10% | 6% | 8% | . | -3% | -4%
N#CSCC(=O)c1cccc2ccccc12 | 25µM* | ? | -12% | ? | 1.6µM* | -18%
Cc1ccc(NC(=O)CSc2nnc(CNC(=O)c3cccs3)o2)c(C)c1 | -9% | -6% | -5% | . | 2% | 7%
Cc1cc(C(=O)Nc2ccc(N3CCCC3)c(Cl)c2)ccc1[N+](=O)[O-] | 5µM* | 5% | ? | -11% | 20µM* | -10%
CCCS(=O)(=O)c1nc(S(=O)(=O)c2ccc(C)cc2)c(N2CCc3ccccc3C2)s1 | 5% | -2% | -2% | -17% | 1.4µM* | -13%
Cc1ccc(OCCn2cc(Br)c(=O)[nH]c2=O)cc1 | -9% | 4% | -3% | -1% | 20µM* | -14%[46.1 µM]
CC(C)CCCC(C)C1CCC2C3CC=C4CC(O)CC[C@@]4(C)C3CC[C@@]12C (stereo partly specified) | -1% | -7% | -6% | -19% | -5% | .
COc1cc(/C=C/c2ccc(O)cc2)cc(OC)c1 | ? | 2% | 16µM*[quencher] | . | . | -25%
Cc1cccc(NCC(=O)NNC(=S)Nc2ccccc2)c1 | -12% | 2% | -7% | . | 14µM* | -5%
O=C(NCc1ccco1)c1ccc2nc3sc4c(c3c(=O)n2c1)CCCC4 | 14µM* | 22µM* | -22% | ? | ? | 10µM*
COc1ccc(CCNC(=O)Cn2nnc(-c3cccc(C(F)(F)F)c3)n2)cc1OC | 6% | -2% | -3% | . | . | .
CCOc1cc(NS(=O)(=O)c2ccccc2)c(OCC)cc1NC(=O)c1ccco1 | ? | 4% | ? | -12% | 7.9µM* | ?
COc1ccc(C(=O)Nc2ccc(S(=O)(=O)Nc3onc(C)c3C)cc2)cc1 | -7% | 0% | -1% | -31% | -2% | -5%[46.1 µM]
Cc1cccn2c(=O)c(/C=C(\C#N)C(=O)NC3CCS(=O)(=O)C3)c(N3CCC(C(N)=O)CC3)nc12 (stereo unspecified) | 2% | 0% | 2% | ? | 5% | -20%
